Laboratory results as given in the supplement of paper PMC6555819.

Columns and labels:
Assay in all cases: PBM binding z-score (relative to random genomic background probes); higher = stronger binding; sequences stand for … in GC…GCGATTGACAGCGTAGAATGAAGG
[1] = system: RARb homodimer (NR concentration 270 nM)
How it was run: (§1)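 Binding z-scores take random background probes as their reference. They come from custom Agilent 4×180K protein-binding microarrays incubated 1 h with ligand-free nuclear receptor dimers, with antibodies against each partner (one per run) detecting binding. Scanned fluorescence was regression-normalized.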

[2] = system: RARg:RXRa (NR concentration 270 nM, RXRa partner concentration 90 nM)
How it was run: as §1

[3] = system: RARg homodimer (NR concentration 270 nM)
How it was run: as §1

[4] = system: RXRa DBDmut IVT, anti-RXR (DBD mutation: RXRa K156A/R161A, NR concentration 90 nM)
How it was run: as §1

[5] = system: RXRa homodimer (NR concentration 180 nM)
How it was run: as §1

[6] = system: THRa:RXRa (NR concentration 90 nM, RXRa partner concentration 90 nM)
How it was run: as §1

[7] = system: THRa homodimer (NR concentration 90 nM)
How it was run: as §1

[8] = system: VDR homodimer (NR concentration 270 nM)
How it was run: as §1

Row | Sequence | PBM binding z-score [1] | PBM binding z-score [2] | PBM binding z-score [3] | PBM binding z-score [4] | PBM binding z-score [5] | PBM binding z-score [6] | PBM binding z-score [7] | PBM binding z-score [8]
1 | AGTCAAAGTTCAGGACGAGGTTACGTAAAGCACG | 3.96 | 5.81 | 5.25 | 3.2 | 4.19 | 3.92 | 1.81 | 3.15
2 | GGAACGAGGGCAAGTGGATAGCAGAGTTTGATGG | 1.59 | 1.62 | 2.03 | 1.93 | 0.87 | 1.1 | -0.000164 | 1.39
3 | CCTTACGGGTCACGAGGTTATACCACGACGAGCG | 3.83 | 6.22 | 5.35 | 1.77 | 7.21 | 3.84 | 1.13 | 2.24
4 | GCATATACGTAATACAAGGTGAAAGTCCGATTGT | 0.656 | 0.54 | 0.62 | 0.892 | 0.528 | 2.44 | 1.16 | 0.207
5 | ACTATTAGTTGAGACGGGGGCAACCGATAGGTTG | 1.92 | 2.03 | 1.77 | 1.55 | 1.42 | 3.01 | 1.12 | 1.98
6 | ACATACAGGTGATGAAGGTAACTCAGGCTATCAT | 0.492 | 0.787 | 0.615 | 0.27 | 0.874 | 1.16 | 0.135 | 0.174
7 | AGAACGAGGGCACGCTGAGTTGATAGCCGAGTAG | 1.22 | 1.94 | 2.15 | 1.99 | 1.39 | 1.89 | 0.0635 | 1.57
8 | TCTTGTCGATCAATAGAGGTTAAGAAAGTGCGCT | 1.53 | 0.847 | 0.688 | 0.601 | 1.46 | 1.94 | -0.159 | 0.435
9 | CCGACTGGGGCAGAAAGGTTAACATACCATCCGG | 2.42 | 1.95 | 1.84 | -0.366 | 2 | 1.09 | -0.284 | -0.0953
10 | CAAACTAGGTCAAGGTCAAAGACGGTTTGTGCCA | 5.1 | 5.82 | 6.9 | 3.16 | 5.06 | 4.34 | 3.55 | 4.1
11 | CTCGAAAGGTCGTGCTCCGGTGAGTATACCAAAC | 3.04 | 5.03 | 3.94 | 2.08 | 5.18 | 3.06 | 0.517 | 1.26
12 | TCTAGCAGGCCAGAGGGTCACCCAAGAGGTACGG | 2.74 | 3.04 | 2.17 | -0.135 | 2.96 | 1.97 | 0.143 | 0.203
13 | AGAATGAGGTTATTAAGATCAGGTAATTGCGGTC | 1.14 | 1.13 | 0.895 | 1.8 | 1.87 | 2.5 | 1.2 | 1.13
14 | GCTAGCATGCCATTTGGGTCACTCAATGACGGGC | 1.77 | 0.756 | 0.805 | -0.283 | 0.99 | 1.69 | 0.874 | 0.0275
15 | GCAGACAGGTGAAACGCAGGTAACTCAAGGTGGC | 0.0427 | 0.907 | 0.318 | -0.708 | 0.523 | 1.76 | -0.397 | -0.202
16 | GGAACGAGGGCATTCGAGTTGATAGAATGGCGAT | 0.53 | 1.01 | 1.5 | 2.88 | 0.761 | 3.35 | -0.605 | 3.02
17 | CCTAGTTGGTCAGGAGGTCACACCCCGGATATGA | 4.41 | 5.03 | 4.13 | 0.124 | 4.77 | 3.74 | 2.36 | 2.96
18 | AGAATGAGGTTATACGTAGACCAGGGAAGAAAGT | 0.866 | 1.63 | 1.19 | 1.61 | 2.16 | 1.98 | 0.296 | 0.999
19 | ACTATTAGTTGAGACGAGGGCAACCGCTAGGTTG | 1.35 | 0.408 | 0.507 | 0.704 | 0.516 | 2.66 | 0.222 | 0.863
20 | ATCTCTAGGTAACCAAGTTCAGGGAATGCCGAAC | 1.55 | 0.828 | 0.852 | 0.481 | 0.745 | 1.69 | 0.87 | 2.84
21 | CCGATTGGGGCAGAAAGGTTACCATACCATCCGG | 2.03 | 1.61 | 1.25 | -0.405 | 1.75 | 0.945 | -0.567 | -0.225
22 | CGAACTAGATCATTGACAGGACAGTGAATAGTAA | 0.278 | 0.201 | 0.25 | 0.0168 | 0.337 | 0.239 | 0.557 | 0.205
23 | CCTTACGAGTCACTGACAGGTTATAGCATTTGGA | 1.23 | 1.22 | 0.808 | 0.998 | 0.893 | 0.852 | 0.813 | 0.964
24 | ACAGACAGGTGAGTGAAGGAAACTCAGCTGGACG | -0.566 | -0.0497 | 0.189 | -0.324 | 0.249 | -0.366 | -0.967 | -0.21
25 | CCTAGTTGGTCACGAGGTCACACACCGGATATGA | 4.65 | 5.36 | 4.66 | 1.84 | 5.19 | 4.43 | 4.41 | 3.84
26 | GCTAGTTGGTCAGTAAAAGGTTACACACCGGTCG | 2.7 | 2.11 | 1.34 | 0.00211 | 1.59 | 1.42 | 0.424 | 0.234
27 | CGGCCAAGGTCAAGGTCAGTGAAAGAGACTCGAA | 5.16 | 6.85 | 7.69 | 3.48 | 6.81 | 4.33 | 2.89 | 2.95
28 | CCTTACGGGTCACTCCAGTTTATAGCATCGGAGT | 2.7 | 4.06 | 4.22 | 1.78 | 3.83 | 4.11 | 0.161 | 2.06
